Assay outcomes from PubChem.
This excerpt belongs to a sample that is enriched for hits.
Tb PYK inh: blocks Trypanosoma brucei pyruvate kinase | Q57TT1 | TbPYK enzyme, Kinase-Glo Plus ATP luminescence, 45 min | Potency, µM (titrated, usually from 76.8 µM), for inactives: top-dose activity, negative = inhibition, actives largely listed as inhibitors | 410,000 compounds, 0.12% hits; further: potency means the concentration at half of the fitted maximal effect; on the % scale 0 is the no-effect control and ±100 the full control effect; nearly all actives have a fitted effect of over 50% in size
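Assay buffer: 50 mM TEA pH 7.2, 100 mM KCl, 10 mM MgCl2, 0.05% BSA, 0.01% Tween-20. Pyruvate kinase from T. brucei plus substrate met compound, then ADP (130 uM final). Luminescence was read post 45 min RT.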
Shiga toxin inh: blocks Shiga toxin action in Vero cells; Vero cells, Shiga toxin protein synthesis inhibition reporter; inhibition, % at 38.7 µM; 290,000 compounds, 9.2% hits; AID 2315; in the data active means inhibition mostly above about 28%, no sharp cut-off; inactive means mostly below about 43%; further: 0% is about no effect
RE007 growth inh: less growth of the S. pombe RE007 Vpr strain; 360,000 compounds, 0.21% hits; S. pombe RE007 Vpr strain, BacTiter-Glo ATP luminescence, 24 h; Potency, µM (titrated, usually from 92.2 µM), inactives show at the top dose activity change, negative = less growth, most hits filed as inhibitors; active means well fitted falling curve with a large enough effect; inconclusive means small, poorly fitted or top-dose-only effect; inactive means no such curve, though single readings can be large or run the other way; further: potency means the concentration at half of the fitted maximal effect; on the % scale 0 is the no-effect control and ±100 the full control effect; nearly all actives have a fitted effect of over 50% in size
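Fission yeast strain RE007, carrying one chromosomally integrated HIV-1 vpr copy, was seeded at OD 0.01 in PMG+AL medium with 23 nL pinned compound. After 24 h at 30 °C and 99% humidity, viability was read by BacTiter-Glo luminescence.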
Cycloheximide cs: counter-screen hit for Shiga toxin inhibitors, cycloheximide. cell reporter, cycloheximide protein synthesis inhibition counterscreen. max response, %. 300,000 compounds, 12% hits. AID 2314; in the data active means max response mostly above about 13%, no sharp cut-off; inactive means mostly below about 14%; further: read at 38.3 µM for the half of the compounds with a filed dose; 0% is about no effect
LmPK inhibitor: blocks Leishmania mexicana pyruvate kinase activity | Q27686 | 290,000 compounds, 0.37% hits | Potency, µM (highest dose often 57.5 µM), inactives show at the highest dose activity change, negative = inhibition, hits mostly inhibitors | purified LmPK, Kinase-Glo ATP luminescence, 1 h | AID 1721; further: potency means the concentration at half of the fitted maximal effect; on the % scale 0 is the no-effect control and ±100 the full control effect
Target sequence (Q27686 whole entry, looked up): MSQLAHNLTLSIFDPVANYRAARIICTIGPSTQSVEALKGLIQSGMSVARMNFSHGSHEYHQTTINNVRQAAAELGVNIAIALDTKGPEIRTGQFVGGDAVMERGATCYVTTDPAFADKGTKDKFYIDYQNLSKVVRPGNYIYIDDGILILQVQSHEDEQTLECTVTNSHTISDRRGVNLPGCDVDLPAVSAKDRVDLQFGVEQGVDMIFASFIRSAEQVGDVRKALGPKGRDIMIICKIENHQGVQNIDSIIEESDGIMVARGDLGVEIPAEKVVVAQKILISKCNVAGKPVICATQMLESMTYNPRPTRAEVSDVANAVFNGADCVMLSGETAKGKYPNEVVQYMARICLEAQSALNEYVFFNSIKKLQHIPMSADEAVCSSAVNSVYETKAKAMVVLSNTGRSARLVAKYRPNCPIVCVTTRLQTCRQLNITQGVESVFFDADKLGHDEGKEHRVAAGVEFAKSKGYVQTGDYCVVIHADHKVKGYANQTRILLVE
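ATP generated from ADP (0.1 mM) and PEP (0.5 mM) by 0.1 nM LmPK over 1 h at room temperature (pH 7.2 imidazole buffer) was detected by coupled luciferase luminescence. Values were normalized to uninhibited and no-enzyme wells.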
FBPA Giardia inh: inhibitors of Giardia lamblia fructose-1,6-bisphosphate aldolase; A8B2U2; purified Giardia FBPA; Potency, µM (highest dose often 59.6 µM), for inactives: at the top dose activity, negative = inhibition, hits mostly inhibitors; 290,000 compounds, 0.71% hits; AID 2451; further: potency means the concentration at half of the fitted maximal effect; on the % scale 0 is the no-effect control and ±100 the full control effect; nearly all actives have a fitted effect of over 55% in size
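40 nM FBPA preincubated 10 min at RT with compound (up to 57.5 uM final), then substrate plus GAPDH/TPI/NAD/arsenate coupling and diaphorase/resazurin added. Fluorescence read after 20 min at RT, 525/598 nm.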
The depositor's hits bear a star; i = inactive; ? = inconclusive; / = no result shown; [ ] = dose if it differs, or a comment. Unless noted, the call rests on the fitted dose curve; in most records, active means well fitted curve in the direction sought with a large enough effect; inconclusive means small, poorly fitted or top-dose-only effect, or another doubt; inactive means no such curve, though single readings can be large; an effect the other way counts as inactive or inconclusive.

SMILES | Tb PYK inh | Shiga toxin inh | RE007 growth inh | Cycloheximide cs | LmPK inhibitor | FBPA Giardia inh
C=CCN(C)NC(=S)Nc1ccccc1 | -2% | -12 | -2% | -2 | -7% | -15%
CC[C@@](N)(C(=O)O)c1ccc(C(=O)O)cc1 | / | / | / | / | / | -10%
Cc1ccc(C)c(NC(=O)COC(=O)c2nc(Cl)ccc2Cl)c1 | -9% | / | -6% | / | / | /
CCOc1ccc(NC(=O)CN2C(=O)COc3ccc(S(=O)(=O)NC4CCCC4)cc32)cc1 | -8% | / | / | / | / | /
CC(=O)Nc1sc(N/N=C\c2cccc(Cl)c2)nc1-c1cccs1 | 1% | 9 | -22% | 19* | 6% | -2%
COc1ccc2cc(C3CC(c4cccs4)=NN3S(C)(=O)=O)c(Cl)nc2c1 (stereo not given) | 0% | 37 | 15% | 24* | 1% | -8%
CCCn1c(CCC(=O)Nc2cc(C(=O)OC)cc(C(=O)OC)c2)nc2cccnc21 | -1% | / | / | / | / | /
C=C(C)C(=O)OCC(=O)NCc1ccccc1 | -14% | 114* | -6% | 36* | -1% | 7%
COc1ccc(-c2csc(NC(=O)CN3C(=O)CCC3=O)n2)c(OC)c1 | -6% | -11 | 29% | -3 | 0% | 6%
COc1cccc(/C=C2\SC(N3CCCC(C)C3)=NC2=O)c1OC (stereo not given) | -9% | 56* | -3% | 17* | 0% | -3%
CCC(=O)Nc1ccc(S(=O)(=O)NCc2cccn2Cc2cccc(C)c2)cc1 | 1% | / | / | / | / | /
O=C(NCCc1ccc(Cl)cc1)Nc1cccc(Cl)c1 | -7% | 37* | 15% | 13 | 5% | -8%
O=C(NC1CC1)c1ccc(F)cc1Cl | -7% | 3 | -3% | 6 | 1% | 1%
CN(C)S(=O)(=O)c1cccc(NC(=O)c2cc3ccccc3o2)c1 | / | 54 | 16%[3.69 µM] | 57* | 3% | -15%
O=C(O)c1ccc(-c2noc(-c3ccccc3Cl)n2)cc1 | -13% | / | / | / | / | /
COCCn1c(=O)cnc2cnc(Oc3ccccc3)nc21 | / | / | / | / | / | -9%
S=c1nc(NCCc2ccccc2Cl)c2ccccc2[nH]1 | -2% | 31 | 1% | 26* | -6% | 17%
O=C(Nc1cccc(-c2nc3cccnc3s2)c1)c1ccco1 | 1% | 57* | ? | 20* | 4% | 1%
COc1ccc2[nH]c(C(=O)c3ccccc3)cc2c1 | / | / | / | / | / | 1%
O=c1cc(CSc2nnc(COc3ccc(Cl)cc3)o2)c2ccccc2[nH]1 | 4% | -11 | -2% | -2 | -11% | -7%
c1ccc(CSc2ccc(-c3cccs3)nn2)cc1 | -12% | 40* | 1% | 31* | -5% | 1%
Cc1ccc(Nc2nc(N)nc(CSc3ncccn3)n2)cc1 | -5% | 68* | -4% | 29* | -5% | 2%
Cc1ccc2nc(NC(=O)CN3C(=O)C4CC=CCC4C3=O)sc2c1 (stereo not given) | -3% | 14 | 1% | 14* | 6% | 3%
COc1ccc(NC(=O)c2ccc(C)cc2Cl)c([N+](=O)[O-])c1 | -10% | i | -5% | 37* | 6% | /
COc1ccc2sc3ccccc3c(=O)c2c1OC | -2% | 71* | -27% | 34* | -2% | /
SMILES | Tb PYK inh | Shiga toxin inh | RE007 growth inh | Cycloheximide cs | LmPK inhibitor | FBPA Giardia inh
O=C1CN(C(=O)c2ccc(S(=O)(=O)N3CCCC3)cc2)C(c2ccccc2)c2cc(Cl)ccc2N1 (stereo not given) | 2% | / | / | / | / | /
O=C(Nc1ccc(F)cc1)c1ccc(Br)c(S(=O)(=O)N2CCOCC2)c1 | -8% | 28 | -8% | 8 | 5% | -1%
Cc1cc(S(=O)(=O)Cc2noc(-c3c(C)noc3C)n2)c(C)cc1Cl | 0% | 19 | -4% | -2 | -2% | -7%
CCn1cc(SCC(=O)N2CCOCC2)c2ccccc21 | -14% | 68* | 10% | 30* | 1% | -1%
COc1cc(/C=N/NC(=O)c2ccncc2)ccc1OCC(=O)Nc1ccc(C)c(C)c1 | 1% | 40 | 1% | 13* | 2% | /
Nc1ccccc1S(=O)(=O)Nc1cccc2cccnc12 | / | -7 | / | 11 | / | 14µM*
O=S(=O)(Nc1cccc2cccnc12)c1ccccc1Br | / | -3 | / | 28* | / | /
Cn1ccnc1SCC(=O)c1ccc(C#N)cc1 | -7% | 23 | 6% | -4 | 0% | -27%
CC(=O)Nc1ccc(NC(=O)c2ccc(-c3ccccc3Cl)o2)cc1 | -3% | / | -11% | / | / | /
Cc1cc(C)nc(SC2CC(=O)N(c3ccc(Br)cc3)C2=O)n1 (stereo not given) | 0% | -4 | 5% | -1 | -1% | -3%
COc1ccc(OC2C=CC(C#Cc3ccccc3)OC2CO)cc1 (stereo not given) | / | / | / | / | / | -1%[12.9 µM]
O=Cc1c(N2CCN(c3ccccc3)CC2)nc2ccccn2c1=O | 2% | 54* | 4% | 31* | 1% | 3%
COc1ccccc1C1C=C(c2ccc(C)cc2)Nc2nnnn21 (stereo not given) | -2% | 54 | 0% | 16 | 3% | -2%
COCCN(C(=O)C1CC1)c1nnc(-c2cccc(C)c2)s1 | 2% | 29 | -15% | 15* | 0% | -5%
Cc1ccc(S(=O)(=O)NCC(=O)OCc2csc(-c3ccccc3)n2)cc1 | 4% | -9 | 5% | 15* | 0% | -3%
COc1cccc(CN2CC(C(=O)NCCOc3ccccc3)CCC2=O)c1 (stereo not given) | 2% | 17 | 5% | 19* | 9% | /
CCOC(=O)c1nc(N)c(C(=O)OCC)[nH]1 | -26% | 13 | 4% | -4 | 3% | -30%
COc1ccc(C(=O)NC(=S)Nc2ccc(CN3CCOCC3)cc2)cc1 | -2% | 47* | -14% | 18 | 2% | -10%
COc1ccc(CC(=O)Nc2ccc(C(C)=O)cc2)cc1 | -11% | 45 | 52% | 28* | -2% | -6%
Cc1ncoc1C(=O)N1CCCC(C(=O)c2cccc(OC(C)C)c2)C1 (stereo not given) | -2% | 1 | 13% | 7 | 7% | 3%
COC(=O)CCCc1nc2ccccc2s1 | 0% | 33* | 19% | 25 | -6% | 1%
CN1C(=O)N(c2nnc(C(C)(C)C)s2)C(=O)C1c1ccccc1 (stereo not given) | -2% | 6 | 7% | 4 | 3% | -3%
CCCc1nnc(NC(=O)CCC(=O)N2CCN(S(=O)(=O)c3ccc(C)cc3)CC2)s1 | -10% | 53* | 12% | 21 | 4% | 9%
O=C(O/N=C1\CCCc2ccccc21)c1cccs1 | -10% | 70* | -17% | 36* | ? | -7%
CC[n+]1c(/C=C/c2cc([N+](=O)[O-])ccc2O)ccc2ccccc21 | -15% | 7 | -20% | 1 | -3% | -18%
